Source: paper PMC12864922, “TDP-43 directly inhibits mRNA accumulation in neurites through modulation of mRNA stability”
Whole data set: some 9,900 sequences, median “r (bound/input frequency ratio)” near 0.7, cut for the highest 2% near 6.5. Shown is part of a subset that was picked to be rich in the highest values.

B1: ENSMUSG00000043670.145|Diras1 (ssRNA)
RNA: GGGAGUUCUACAGUCCGACGAUCGCUUCGAUAUCCGCAUGCUAUCAGGGGAGGCACACUGGAACCCUGAACUUGGAGUGUGGAGUGGCUGCCUGGACACUGCCCACCUGGACACCAGCCUUCUGCUGAGAUAGAGACCUUGGCACAGUGGCACCUCGACAGCCACCCCGACUGGGGGUUUGGGGUGCUGAGGGUGGGGUGCCCAGCUGAGAGUCUAUCAGCAAAGUCCCUGUGUGCGGUGAUAGGACUAGUGGCUGCUGCCCUAGGGCUCUGACAGAAUCUGAGCCUCUUUGCUGGUCAUGUGCUCUUGCGGUCGCACUAGUGUGGAAUUCUCGGGUGUCAAGG
B2: ENSMUSG00000022095.153|Fam160b2|110:114 (ssRNA)
RNA: GGGAGUUCUACAGUCCGACGAUCGCUUCGAUAUCCGCAUGCUAGACUAUAGGAACUCAAGGUACAGAUGGGACAGGGCACCCCAACUCCAAACCCCAGAAGCCUAGUGAGGCUAGGCCGAGACACAAGCAGAUAGCUCUGGCAUUGUUCUUCCAUACUCCUCCAUGGCUGGGGCUGCUACCUCACCCGGCCUGAAUCUGUCUCAACCUGCAAGAGCACUCGGGCGGCGCCAGGCAUUACCUCACAACAGGCCUGCAGUUGUUGGCUUCCCUCCUGGGCAAGGAGGAGCAGGCCAGAGCCCCUUCUCUUGCGGUCGCACUAGUGUGGAAUUCUCGGGUGUCAAGG
B3: ENSMUSG00000042529.77|Kcnj12|96:100 (ssRNA)
RNA: GGGAGUUCUACAGUCCGACGAUCGCUUCGAUAUCCGCAUGCUAACAAACAAAAACAAACAAACAAACAAUCAAAAAAAAAACCCACCCCACAAAACACAAGAAAACAUUAACAGGUGGUUCAAUUUUUAAAAUUCCUGCACACGGGACAGUUGGAAUUCUACUCAGCGCUGCCAGGCAAGCAGCUGGACGGAGAACCCUGAGGGUUCUCAGAGGUCUGUUUUCUCCCUCACGUGGGCCAGGGCCUUAAGCGAGUUGUCAUGCUUAAGGAUGAAUCAGGCUGCUUGUGACCAUGUUAACGAUUCCUCUUGCGGUCGCACUAGUGUGGAAUUCUCGGGUGUCAAGG
B4: ENSMUSG00000090935.460|Synj2bp (ssRNA)
RNA: GGGAGUUCUACAGUCCGACGAUCGCUUCGAUAUCCGCAUGCUACACAACCAGUAAGAAAAAUAUUGCCAUCCAAAACAGAGCACAGUGCAGCAACAUAGAAGAUAAGCAGAUAACCAGCAAGUAUUGUAAGGAGUUCAGAAAAGGAAAGCCAUCGUGUAGUGGCAUCAGGGGAGAAUGGAAAGGAAAGUCUAGAACAGUCCAGUGAUACUUUACCUCUGGGAAAACUCUUGAUACAGGGAGACAUUUGCUUUAAACAAUCUUCACAUAACUAAGCCAUUCAGUACUUUUUGAAACUGACUUAGCUCUUGCGGUCGCACUAGUGUGGAAUUCUCGGGUGUCAAGG
B5: ENSMUSG00000061578.947|Ksr2 (ssRNA)
RNA: GGGAGUUCUACAGUCCGACGAUCGCUUCGAUAUCCGCAUGCUAAAGACUGCAUGUUAACGCUCCUGCCACUGUUGCCCCUUCCUUUACCCUUGGCAGACAUUGCUAAUCAAUCUCAGCACAGUUUCCAACCACAGUCAUAGAACAUUUGCCACAAAGGCCCUGGAUGUGACUAUAUGUGCUGAGAAGGGAAGGUAGUUUUCCCCCAGAAAGUCCCUUCUAAUAAACAUUGAUGACUUUAGAAUCCAUGACUCAGAAUUUUCCAGAGACCCAAUCCCUCGGGGUCCACUUAGUGAUGGGACCAUCUCUUGCGGUCGCACUAGUGUGGAAUUCUCGGGUGUCAAGG
B6: ENSMUSG00000090935.28|Synj2bp|72:76;256:260 (ssRNA)
RNA: GGGAGUUCUACAGUCCGACGAUCGCUUCGAUAUCCGCAUGCUAGUAAAUGGCCAAGAUCUGAAGAACCUGCUGCACCAAGAUGCUGUAGACCUCUUCCGUAAUGCGGGAUGUGCACACACCCUGAGAGUACAGCACAGGUUACCAGUGCAGAAUGGACCUAUAGUACAUCGAGGUGAAGGAGAGCCAAGUGGAGUUCCUGUAGCUAUGGUGCUGCUACCAGUGUUUGCCCUCACCAUGGUAGCAGUUUGGGCCUUCGUGAGAUACCGAAAGCAGCUUUGAAAUGCUUGCUGUCUUCCACACACCUCUUGCGGUCGCACUAGUGUGGAAUUCUCGGGUGUCAAGG
B7: ENSMUSG00000042529.254|Kcnj12 (ssRNA)
RNA: GGGAGUUCUACAGUCCGACGAUCGCUUCGAUAUCCGCAUGCUAUUCCCCUAGGACCCGCUGCAGAGGCAUGGGCUCCUCUGUGGUCCUGGCCAGACCUCUGCCCCCAAAUCUCACUGACUGUUCUAGCCUUGGCCUUGGGGCCUAAGGGUGCAUUCAGCCUGGGUGUGCUUACCUGCCACUCACCUCUCUAUCUAGUUGUCGAGUCUAGGGAAGGGCAGAGGGUGGGUCCUGGCCACUGGGUGCCACUGUGGGAGCCGGGGCACCUGUCAUUCUUUCUGAGUAGGUGGGCCUGUAUCCAGAGCCUCUUGCGGUCGCACUAGUGUGGAAUUCUCGGGUGUCAAGG
B8: ENSMUSG00000061578.312|Ksr2 (ssRNA)
RNA: GGGAGUUCUACAGUCCGACGAUCGCUUCGAUAUCCGCAUGCUACCAGGGAGGGCUGAAGCUCUGGGACCCUGAAGUGUCCCCCGGGAACUGGGACUCACUCAUCUUCUCCUGUUUGUAGCUCAAUGACCCAGUGGGUCACAGUUCUAGGCGCUCCAAGGAAGCCAGGGGAGGGGGACUCCUCAGGAAGGAGUGACCAGUCACCUGCCUCCCAGGGUUCUGCCUUGCCCUUAAGCUAGGGUCCUUCAAGCAUCCACAGACUUAGAGUGUGGUGGUAACAUGCUUGUAAUCCUGGCACUCUGGAGCUCUUGCGGUCGCACUAGUGUGGAAUUCUCGGGUGUCAAGG
B9: ENSMUSG00000029636.114|Wasf3 (ssRNA)
RNA: GGGAGUUCUACAGUCCGACGAUCGCUUCGAUAUCCGCAUGCUAGCGGCCAUUUUUAUGAGGGGAGCCCUGUGGGUACUCAUGUGGAAAGUGCCCACUGACUUUGGCAGAUGGAGUUCACUUUCAUGGCUAGCCCUGAUAGCGUUGGGCACCAGUUAGCCAGGCCAUGUUCAAGCUGCCUAGAGUCUGCAGAGCUUGCAUGGCAGAGCGGCCGCAUCUGGUUCCCUCCUACUCCACCCAGUGGAAAAGAGACCUCCACGUUUUAUUUUCUGGGAUCCCUGCUCCUCUGUUCACCAGGGAGUGAGCUCUUGCGGUCGCACUAGUGUGGAAUUCUCGGGUGUCAAGG

These binders were tested against TDP-43 (Homo sapiens, UniProt Q13148 1-414) (assay: RNA Bind-n-Seq with designed 260-mer pool; 25 mM Tris-HCl, 150 mM KCl, 3 mM MgCl2, BSA (printed 500 mg/mL), 20 units/mL SUPERase IN; pH not stated; 500 nM RNA pool, 1 h, 4 C; TDP-43 5, 50, 500 nM; high values mean tight binding). Details: protein: recombinant; tags: SBP (GST cleaved off with PreScission; pGEX-GST-SBP).
Chain of TDP-43 (Q13148 whole entry): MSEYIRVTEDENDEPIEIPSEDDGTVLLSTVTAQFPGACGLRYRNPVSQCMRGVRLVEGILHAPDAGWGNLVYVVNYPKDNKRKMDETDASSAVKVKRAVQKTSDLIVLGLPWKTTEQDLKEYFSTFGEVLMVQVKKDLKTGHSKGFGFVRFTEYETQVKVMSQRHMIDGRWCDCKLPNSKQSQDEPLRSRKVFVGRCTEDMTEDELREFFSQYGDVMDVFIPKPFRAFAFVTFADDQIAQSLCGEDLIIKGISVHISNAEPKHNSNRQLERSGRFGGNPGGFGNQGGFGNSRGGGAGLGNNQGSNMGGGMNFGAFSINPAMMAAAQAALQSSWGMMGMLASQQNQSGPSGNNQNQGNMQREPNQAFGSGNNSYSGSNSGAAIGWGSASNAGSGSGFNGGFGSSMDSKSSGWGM
Outline: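 The incubation lasted 1 h at 4 °C and used 500 nM of an in vitro-transcribed 260-nt 3′ UTR oligo pool with recombinant SBP-tagged TDP-43 at 5, 50 or 500 nM immobilized on streptavidin beads. It took place in 25 mM Tris-HCl, 150 mM KCl, 3 mM MgCl2, BSA and SUPERase IN. Bound RNA was washed, eluted with biotin, converted to cDNA, PCR-amplified and sequenced to give R, each oligo's normalized abundance in the bound sample divided by that in input. Two independent protein batches provided the duplicates.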

| Binder | binding signal |
| --- | --- |
| B1 | 0.713 R (bound/input frequency ratio) |
| B2 | 1.53 R (bound/input frequency ratio) |
| B3 | 1.63 R (bound/input frequency ratio) |
| B4 | 0.396 R (bound/input frequency ratio) |
| B5 | 0.693 R (bound/input frequency ratio) |
| B6 | 1.49 R (bound/input frequency ratio) |
| B7 | 0.966 R (bound/input frequency ratio) |
| B8 | 0.535 R (bound/input frequency ratio) |
| B9 | 0.753 R (bound/input frequency ratio) |
